Source: PubChem BioAssay (National Center for Advancing Translational Sciences (NCATS))
The list is not random: actives were taken first. Their share in the collection is about 9.4%.
ELG1 genotoxic = qHTS screen for small molecules that induce genotoxicity in human embryonic kidney (HEK293T) cells expressing luciferase-tagged ELG1; 330,000 compounds, 1.3% hits; Potency, µM (titrated, usually from 46 µM), for the others: at the top dose activity change, positive = activation, most hits filed as activators; HEK293T ELG1-luciferase reporter, luminescence, 16 h; note: % of control where 0% means no effect; nearly all actives have a fitted effect of over 60% in size
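Screening used a luciferase reporter fused to human ELG1 in HEK293T cells. Luminescence was read on a CCD plate imager after 16 hr exposure and 30 min ONE-Glo incubation.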
SMN2 splice enh = qHTS Assay for Enhancers of SMN2 Splice Variant Expression; Potency, µM (doses to about 46.1 µM), inactives show at the highest dose activity change, positive = activation, most hits filed as activators; 210,000 compounds, 2.8% hits; HEK293 SMN2-luciferase splicing reporter, luminescence, 30-36 h; note: % of control where 0% means no effect; nearly all actives have a fitted effect of over 55% in size
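HEK293 cells carry an SMN2 […]–luciferase reporter in which exon 7 inclusion puts luciferase in frame. Cells were plated 10-12 h before compound addition, then incubated 30-36 h at 37C. ONE-Glo luminescence was read; sodium butyrate at 4.5 mM final served as control.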
ELG1 DNA repair = qHTS screen for small molecules that inhibit ELG1-dependent DNA repair in human embryonic kidney (HEK293T) cells expressing luciferase-tagged ELG1; HEK293T ELG1-luciferase reporter, luminescence, 16 h; DNA damage induced by 5-fluorouridine; Potency, µM (doses to about 46.1 µM), inactives show top-dose activity change, negative = inhibition, usual class: inhibitors; 330,000 compounds, 2.3% hits; note: % is set by controls: 0 for no effect and ±100 for the full control effect; nearly all actives have a fitted effect of over 55% in size
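5-Fluorouridine DNA damage + compound/DMSO, 2,000 cells/well, 16 h, 37 °C/5% CO2. ONE-Glo, 30 min RT, luminescence. Readout = decrease in reporter signal.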
NPC1 prom act = qHTS Assay for NPC1 Promoter Activators | Potency, µM (titrated, usually from 9.22 µM), for inactives: at the top dose activation, usual class: activators | AID 485313, 2010 | Huh7 NPC1 promoter luciferase reporter, 24 h | 320,000 compounds, 2.4% hits; note: % of control where 0% means no effect; nearly all actives have a fitted effect of over 60% in size
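Quantitative HTS used a cell-based reporter: Huh7 cells stably bearing the NPC1 promoter upstream of luciferase were treated with compounds for 24 h, and promoter activation was read as luminescence.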
FLuc modulator = qHTS profiling assay for firefly luciferase inhibitor/activator using purifed enzyme and Km concentrations of substrates (counterscreen for miR-21 project). 360,000 compounds, 6.9% hits. Luciferin 4-monooxygenase (Photinus pyralis), P08659. AID 588342, 2011. purified FLuc, Km substrates, luminescence inhibition. Potency, µM (titrated, usually from 57.5 µM), for inactives: at the highest dose activity change, negative = inhibition, most hits filed as inhibitors;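 note: plate controls were vehicle for no effect and reference inhibitor for full effect; nearly all actives have a fitted effect of over 55% in size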
Target sequence (P08659 whole entry, looked up): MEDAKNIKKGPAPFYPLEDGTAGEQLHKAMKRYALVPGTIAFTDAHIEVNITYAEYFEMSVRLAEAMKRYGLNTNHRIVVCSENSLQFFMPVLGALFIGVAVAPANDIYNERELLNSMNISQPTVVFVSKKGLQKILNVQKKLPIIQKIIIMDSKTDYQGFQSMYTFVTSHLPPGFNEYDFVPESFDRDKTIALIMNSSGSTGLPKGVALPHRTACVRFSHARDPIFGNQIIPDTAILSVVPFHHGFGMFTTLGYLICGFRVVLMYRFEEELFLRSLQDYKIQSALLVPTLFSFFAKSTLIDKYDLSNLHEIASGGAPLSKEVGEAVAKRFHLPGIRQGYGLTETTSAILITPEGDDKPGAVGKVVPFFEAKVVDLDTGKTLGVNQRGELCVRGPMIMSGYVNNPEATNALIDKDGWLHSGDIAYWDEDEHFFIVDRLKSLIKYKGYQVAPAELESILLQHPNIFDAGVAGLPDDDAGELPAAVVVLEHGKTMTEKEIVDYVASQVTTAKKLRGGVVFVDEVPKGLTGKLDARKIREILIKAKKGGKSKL
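Purified P. pyralis luciferase, 10 nM final, with Km-level 10 uM D-luciferin and 10 uM ATP in 50 mM Tris acetate pH 7.5, 10 mM Mg acetate, 0.01% Tween-20, 0.05% BSA; 6-point qHTS titration about 60 µM downward; luminescence read.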
Rab9 promoter act = qHTS Assay for Rab9 Promoter Activators. Huh7 Rab9 promoter-luciferase reporter, luminescence, 24 h. 320,000 compounds, 2.8% hits. Potency, µM (highest dose often 9.22 µM), for inactives: at the highest dose activation, negative = inhibition, most hits filed as activators; note: % of control where 0% means no effect; nearly all actives have a fitted effect of over 60% in size
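Quantitative HTS format; Huh7 Rab9-luciferase reporter cells (1500/well) receive compound 2 h post-plating, incubate 24 h at 37 °C, then get luciferase reagent for 10 min before luminescence reading.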
Starred values were filed as active, the others as inactive; ? = inconclusive; . = no result shown; [ ] = dose if it differs, or a comment. Calls come from the whole dose curve; as a rule, active = well fitted curve in the direction sought with a large enough effect; inconclusive = small, poorly fitted or top-dose-only effect, or another doubt; inactive = no such curve, though single readings can be large; an effect the other way counts as inactive or inconclusive. Potency is the fitted concentration of half-maximal effect.

SMILES	ELG1 genotoxic	SMN2 splice enh	ELG1 DNA repair	NPC1 prom act	FLuc modulator	Rab9 promoter act
O=[N+]([O-])c1cccc(-c2noc(-c3cccs3)n2)c1	15µM*	.	?	3.5µM*	2.7µM*	2.5µM*
COc1ccc(NC(=O)/C(C#N)=C/c2ccc(-c3ccccc3C(=O)O)o2)cc1	7%	.	4%	23%	6.7µM*	17%
Cc1ccccc1CN1C(=O)/C(=C\c2ccc(C(=O)NCCN3CCOCC3)cc2)Sc2ccccc21	1%[9.26 µM]	.	?	1%	-4%	-3%
Cc1ccc2c(C)nc(Nc3nc(CSc4nnnn4-c4ccccc4)cc(=O)[nH]3)nc2c1	-1%	-80%	8.2µM*	1%	-8%	-2%
Cc1ccc(NC(=O)CN(C)S(=O)(=O)c2ccc3c(c2)n(C)c(=O)c(=O)n3C)cc1C	.	-2%	.	.	-6%	.
CCc1ccc(C(=O)c2cn(Cc3ccccc3)c3cc(OC)c(OC)cc3c2=O)cc1	.	-13%	.	.	-8%	.
CCOc1ccccc1NC(=O)c1ccc2c(c1)CCN2S(C)(=O)=O	.	1%	.	.	1%	.
CCCCOC(=O)Nc1ccc(N2CCCCC2)cc1	?	11µM*	?	2.2µM*	3µM*	3.2µM*
O=C(NCCS(=O)(=O)N1CCN(c2ccccc2F)CC1)C(c1ccccc1)c1ccccc1	.	.	.	.	1%	.
Cc1ccc2[nH]c3c(N4CCN(Cc5ccccc5)CC4)ncnc3c2c1	-23%	-49%	?	0%	-22%	-9%
Cc1ccccc1Cn1cc(S(=O)(=O)c2ccc(Cl)cc2)c(=O)c2cc3c(cc21)OCO3	.	-12%	.	.	0%	.
O=C(COc1ccc(Cl)cc1)Nc1cccc(-c2ccc3nncn3n2)c1	2%	-18%	10%	-4%	?	-3%
COc1cccc2c1cc1c(=O)n(CC(=O)NCc3ccco3)nc(C)n12	.	-3%	.	.	-5%	.
COc1ccc(NC(=O)c2sc3nc(C)cc(C)c3c2N)cc1	?	.	?	1.6µM*	3.8µM*	1.3µM*
CC(=O)c1sc(N/N=C/c2cccc(O)c2)nc1C	?	.	?	10%	9.5µM*	?
CN(C)CCNC(=O)C(=O)Nc1cc2c3c(c1)CCN3C(=O)CC2	11%	.	0%	2%	2%	-2%
N#Cc1cccc(NC(=O)N2CC[C@@]3(CCCN(C(=O)c4cnccn4)C3)C2)c1	.	-26%	.	.	.	.
CCc1ccc(NC(=O)CSC2=Nc3ccccc3C3=NC(CCC(=O)NCc4cccs4)C(=O)N23)cc1 (stereo unspecified)	.	.	.	.	-2%	.
N#C/C(=C\c1ccc(N2CCCCC2)o1)C(=O)Nc1cccc(Br)c1	?	-15%	?	2.5µM*	2.7µM*	2µM*
COc1ccc(CNc2nc3c(c(=O)n(Cc4ccc(Br)cc4)c(=O)n3C)n2C)cc1	-23%	-2%	?	-5%	8%	-9%
CCOC(=O)c1cccc(-n2c(-c3ccc(OC)cc3)nc3nc4ccccc4nc32)c1	-3%	-17%	10µM*	-4%	2%	-2%
COCCCNc1ncnc2c1[nH]c1ccccc12	-1%	18%	-13%	-1%	2%	1%
Cc1cc(/C=C(\C#N)C(=O)NCc2ccco2)c(C)n1C1CCCC1	?	-1%	?	?	6µM*	?
Cc1ccccc1NC(=O)c1ccc(F)c(S(=O)(=O)N(C)C2CCCCC2)c1	.	.	.	.	-8%	.
Cn1cc(C(=O)C(=O)N2CCc3ccccc32)c2ccccc21	?	.	?	3.2µM*	1%	2.8µM*
